PBM binding z-score data for six sequences are collected here from the supplement of paper PMC6555819.

Holding throughout (assay): PBM binding z-score (relative to random genomic background probes); higher = stronger binding; sequences stand for … in GC…GCGATTGACAGCGTAGAATGAAGG
For assay [1], the system named is FXR:RXRa (NR concentration 270 nM, RXRa partner concentration 90 nM). The method, boiled down: (§1)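 Binding buffer was PBS pH 7.4 with 2% milk, 0.02% Triton X-100, 1 mM DTT, 0.2 mg/mL BSA and 0.4 mg/ml salmon testes DNA. In it, ligand-free nuclear receptor dimers were incubated 1 h on custom Agilent 4×180K protein-binding microarrays carrying double-stranded probes. Antibodies against each partner (one per run) detected binding, and z-scores were calculated against random background probes after regression normalization of scanned fluorescence.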

Assay [2] concerns LXRa:RXRa (NR concentration 270 nM, RXRa partner concentration 90 nM). The method, boiled down: as §1
The subject of assay [3] is LXRa homodimer (NR concentration 270 nM). The method, boiled down: as §1
Assay [4] relates to LXRb:RXRa (NR concentration 270 nM, RXRa partner concentration 90 nM). Put shortly: as §1
Assay [5] has as its system LXRb homodimer (NR concentration 270 nM). The method, boiled down: as §1
Assay [6] concerns PPARa:RXRa (NR concentration 270 nM, RXRa partner concentration 90 nM). The method, boiled down:
as §1

Assay [7] relates to PPARg:RXRa (NR concentration 180 nM, RXRa partner concentration 90 nM). Put shortly: as §1
Assay [8] relates to PPARg:RXRa 270nM:90nM, anti-RXR (NR concentration 270 nM, RXRa partner concentration 90 nM). The method, boiled down: as §1
Assay [9] concerns PPARg:RXRa 30nM:10nM, anti-RXR (NR concentration 30 nM, RXRa partner concentration 10 nM). The method, boiled down:
as §1

Assay [10] deals with PPARg:RXRa 90nM:30nM, anti-RXR (NR concentration 90 nM, RXRa partner concentration 30 nM). Put shortly: as §1
Assay [11] has as its system PPARg:RXRa DBDmut IVT, anti-RXR (DBD mutation: RXRa K156A/R161A, NR concentration 270 nM, RXRa partner concentration 90 nM). The method, boiled down:
as §1

Assay [12] concerns PPARg:RXRa IVT, anti-PPARg (NR concentration 270 nM, RXRa partner concentration 90 nM). Put shortly:
as §1

Assay [13] has as its system PPARg DBDmut:RXRa IVT, anti-PPARg (DBD mutation: PPARg1 K132A/R137A, NR concentration 270 nM, RXRa partner concentration 90 nM). The method, boiled down: as §1
Assay [14] relates to PPARg DBDmut IVT, anti-PPARg (DBD mutation: PPARg1 K132A/R137A, NR concentration 270 nM). Put shortly: as §1
Assay [15] has as its system PPARg homodimer (NR concentration 180 nM). Put shortly: as §1
For assay [16], the system named is PXR:RXRa (NR concentration 270 nM, RXRa partner concentration 90 nM). The method, boiled down: as §1
The test system of assay [17] is PXR homodimer (NR concentration 270 nM). The method, boiled down: as §1
Assay [18] deals with RARa:RXR (NR concentration 270 nM, RXRa partner concentration 90 nM). Put shortly: as §1
The test system of assay [19] is RARa homodimer (NR concentration 270 nM). Put shortly: as §1
In assay [20] the test system is RARb:RXRa (NR concentration 270 nM, RXRa partner concentration 90 nM). Put shortly:
as §1

For CCAGACAGGTGAAACGTAACTCAGTCTGGTACGC, the PBM binding z-score in assay [1] is -0.253; in assay [2], -0.0571; in assay [3], -0.351; in assay [4] it was -0.105; in assay [5], -0.651; in [6], 0.658. Besides, the PBM binding z-score in assay [7] is 0.947; in assay [8], 0.946; in assay [9] it was -0.101; in assay [10], 0.589; in assay [11], 2.48; in assay [12], 0.769. In addition, the PBM binding z-score in [13] is -0.823; in [14], -0.558; in assay [15], 0.378; in [16], -0.325; in [17], -0.322; in [18], 0.0493. Moreover, the results for the PBM binding z-score in assay [19] and in assay [20] were 0.128 and 0.621, respectively.
As to AGTCACAGTTCACTAGGTAACGTAAGATTCAGCT, the PBM binding z-score in assay [1] is 0.936; in assay [2], 1.66; in [3], 0.659; in assay [4] it was 1.19; in assay [5], 0.166; in assay [6], 2.84. The PBM binding z-score in [7] is 2.96; in [8] it was 3.17; in assay [9] it was 1.06; in assay [10] it was 2.12; in assay [11] it was 2.42; in assay [12], 3.71. Moreover, the PBM binding z-score stood at 1.36 in [13]; 0.988 in [14]; 1.05 in assay [15]; 1.35 in assay [16]; 0.619 in assay [17]; 1.25 in [18]. For the same sequence, the PBM binding z-score in assay [19] was found to be 0.737; in assay [20], 2.31.
Take CCTAGTTGGTCAAGGTCATACACGCTATAGGTAC: the PBM binding z-score in [1] came out at 4.77; in assay [2], 4.27; in assay [3], 2.86; in assay [4] it was 3.52; in assay [5], 0.89; in assay [6] it was 3.97. In addition, the PBM binding z-score in assay [7] was determined as 2.79; in assay [8], 3.21; in [9], 1.22; in assay [10], 2.74; in [11] it was 2.28; in [12], 3.11. Besides, the PBM binding z-score came to 0.777 in assay [13]; 1.26 in assay [14]; 3.11 in assay [15]; 4.21 in assay [16]; 3.04 in assay [17]; 4.33 in assay [18]. Moreover, the results for the PBM binding z-score in [19] and in assay [20] were 2.79 and 4.04, respectively.
CTCGAAAGGTCGCTTGAGGTGAGTATACGGATAA: the PBM binding z-score in assay [1] is 4.18; in [2], 3.88; in assay [3] it was -0.291; in [4], 2.68; in assay [5] it was -0.203; in assay [6], 4.15. Also, the PBM binding z-score in assay [7] is 2.15; in assay [8], 2.92; in assay [9] it was 0.841; in assay [10] it was 1.64; in assay [11] it was 0.887; in assay [12], 1.84. Besides, the PBM binding z-score in assay [13] was -0.0758; in assay [14] it was 0.0176; in assay [15], 1.47; in assay [16], 4.26; in assay [17], 0.207; in assay [18] it was 3.93. The PBM binding z-score in assay [19] came out at 0.149; in assay [20] it was 3.61.
On to ATCTCTAGGTAAAAGTGCAGTGAATCCCGAGGAT, for which the PBM binding z-score is 0.179 in assay [1]; -0.141 in [2]; -0.393 in [3]; 0.0767 in [4]; 0.339 in assay [5]; 2.81 in assay [6]. In addition, the PBM binding z-score in assay [7] was 4.31; in assay [8] it was 5.78; in [9] it was 3.66; in [10], 6.27; in [11], 2.08; in assay [12] it was 2.5. The PBM binding z-score in assay [13] is 0.765; in assay [14], 0.971; in [15], 0.819; in [16] it was 0.0221; in assay [17] it was 0.246; in assay [18], -0.0111. Moreover, the PBM binding z-score was found to be 0.256 in assay [19] and 0.518 in assay [20].
With TCTTGTAGATCAAGAGGAGGTTAAGAAAGATCGA, the PBM binding z-score in assay [1] was 0.338; in [2], 0.95; in [3] it was -0.0702; in assay [4], 0.725; in assay [5], -0.517; in [6] it was 1.22. Further, the PBM binding z-score was -0.0325 in assay [7]; 1.24 in assay [8]; 2.38 in [9]; 1.6 in [10]; 1.29 in assay [11]; 0.615 in assay [12]. Further, the PBM binding z-score is 0.0065 in assay [13]; 0.335 in [14]; 0.153 in assay [15]; 0.769 in assay [16]; -0.0434 in [17]; 1.09 in [18]. Besides, the PBM binding z-score in assay [19] amounted to 0.139; in [20], 0.364.
